Data published in publication PMC8384837, “Expanding the binding specificity for RNA recognition by a PUF domain”.

What was measured:
Assay in all cases: yeast three-hybrid, YBZ-1, SC-Leu-His + 0.5 mM 3-AT, 4 days
Conditions in all cases: tags: N-Gal4 AD-HA kept; label: inside an RPR1-promoter hybrid RNA with tandem MS2 sites; ssRNA
PUM1 PUF domain R1-RKM = PUM1 PUF domain R1-RKM (Homo sapiens, UniProt Q14671 828-1176, S863R;R864K;Q867M)
Procedure, shortened: (§1)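 Pumilio-1 PUF domain libraries, randomized at the three base-contacting residues of each repeat, were co-expressed with matching RNA elements from a centromeric plasmid in strain YBZ-1, which carries a LexA–MS2 coat fusion and a HIS3 reporter. Transformants grew for four days on SC-Leu (input) or on SC-Leu-His + 0.5 mM 3-AT (selection), and the repeat regions were PCR-amplified and Illumina-sequenced. The interaction score is the log change in variant frequency from input to selection. That logarithm is base 2, with a pseudocount of 1 where a variant was absent.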

PUM1 PUF domain R1-NYV = PUM1 PUF domain R1-NYV (Homo sapiens, UniProt Q14671 828-1176, S863N;R864Y;Q867V)
Procedure, shortened: as §1

PUM1 PUF domain R5-RRN = PUM1 PUF domain R5-RRN (Homo sapiens, UniProt Q14671 828-1176, C1007R;Q1011N)
Procedure, shortened: as §1

PUM1 PUF domain R3-GRF = PUM1 PUF domain R3-GRF (Homo sapiens, UniProt Q14671 828-1176, C935G;Q939F)
Procedure, shortened: as §1

PUM1 PUF domain R5-ARR = PUM1 PUF domain R5-ARR (Homo sapiens, UniProt Q14671 828-1176, C1007A;Q1011R)
Procedure, shortened: as §1

PUM1 PUF domain R3-GFG = PUM1 PUF domain R3-GFG (Homo sapiens, UniProt Q14671 828-1176, C935G;R936F;Q939G)
Procedure, shortened: as §1

PUM1 PUF domain R3-GPS = PUM1 PUF domain R3-GPS (Homo sapiens, UniProt Q14671 828-1176, C935G;R936P;Q939S)
Procedure, shortened: as §1

PUM1 PUF domain R4-SMT = PUM1 PUF domain R4-SMT (Homo sapiens, UniProt Q14671 828-1176, N971S;H972M;Q975T)
Procedure, shortened: as §1

PUM1 PUF domain R8-PFK = PUM1 PUF domain R8-PFK (Homo sapiens, UniProt Q14671 828-1176, N1122P;Y1123F;Q1126K)
Procedure, shortened: as §1

PUM1 PUF domain R3-WWS = PUM1 PUF domain R3-WWS (Homo sapiens, UniProt Q14671 828-1176, C935W;R936W;Q939S)
Procedure, shortened: as §1

PUM1 PUF domain R8-WFR = PUM1 PUF domain R8-WFR (Homo sapiens, UniProt Q14671 828-1176, N1122W;Y1123F;Q1126R)
Procedure, shortened: as §1

PUM1 PUF domain R7-KGV = PUM1 PUF domain R7-KGV (Homo sapiens, UniProt Q14671 828-1176, S1079K;N1080G;E1083V)
Procedure, shortened: as §1

PUM1 PUF domain R3-TCE = PUM1 PUF domain R3-TCE (Homo sapiens, UniProt Q14671 828-1176, C935T;R936C;Q939E)
Procedure, shortened: as §1

PUM1 PUF domain R3-TWD = PUM1 PUF domain R3-TWD (Homo sapiens, UniProt Q14671 828-1176, C935T;R936W;Q939D)
Procedure, shortened: as §1

PUM1 PUF domain R5-RFN = PUM1 PUF domain R5-RFN (Homo sapiens, UniProt Q14671 828-1176, C1007R;R1008F;Q1011N)
Procedure, shortened: as §1

PUM1 PUF domain R5-GWY = PUM1 PUF domain R5-GWY (Homo sapiens, UniProt Q14671 828-1176, C1007G;R1008W;Q1011Y)
Procedure, shortened: as §1

PUM1 PUF domain R4-EHT = PUM1 PUF domain R4-EHT (Homo sapiens, UniProt Q14671 828-1176, N971E;Q975T)
Procedure, shortened: as §1

PUM1 PUF domain R3-NPR = PUM1 PUF domain R3-NPR (Homo sapiens, UniProt Q14671 828-1176, C935N;R936P;Q939R)
Procedure, shortened: as §1

PUM1 PUF domain R3-RSD = PUM1 PUF domain R3-RSD (Homo sapiens, UniProt Q14671 828-1176, C935R;R936S;Q939D)
Procedure, shortened: as §1

PUM1 PUF domain R8-HHP = PUM1 PUF domain R8-HHP (Homo sapiens, UniProt Q14671 828-1176, N1122H;Y1123H;Q1126P)
Procedure, shortened: as §1

Chain of PUM1 PUF domain R5-RRN (Q14671 828-1176 C1007R/Q1011N): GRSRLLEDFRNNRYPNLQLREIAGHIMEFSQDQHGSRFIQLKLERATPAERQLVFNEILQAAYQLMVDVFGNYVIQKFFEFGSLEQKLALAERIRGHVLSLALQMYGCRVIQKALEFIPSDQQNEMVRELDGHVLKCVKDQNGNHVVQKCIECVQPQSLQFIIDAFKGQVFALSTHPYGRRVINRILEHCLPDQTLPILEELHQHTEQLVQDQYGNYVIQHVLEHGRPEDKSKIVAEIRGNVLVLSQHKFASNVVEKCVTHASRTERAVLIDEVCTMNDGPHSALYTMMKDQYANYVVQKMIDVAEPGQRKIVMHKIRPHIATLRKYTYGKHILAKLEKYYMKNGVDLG
Chain of PUM1 PUF domain R3-GFG (Q14671 828-1176 C935G/R936F/Q939G): as the sequence (Q14671 828-1176 C1007R/Q1011N) above, with C108G, R109F, Q112G, R180C, N184Q counted along it
Chain of PUM1 PUF domain R5-RFN (Q14671 828-1176 C1007R/R1008F/Q1011N): as the sequence (Q14671 828-1176 C1007R/Q1011N) above, with R181F counted along it
Chain of PUM1 PUF domain R8-WFR (Q14671 828-1176 N1122W/Y1123F/Q1126R): as the sequence (Q14671 828-1176 C1007R/Q1011N) above, with R180C, N184Q, N295W, Y296F, Q299R counted along it
Chain of PUM1 PUF domain R3-GRF (Q14671 828-1176 C935G/Q939F): as the sequence (Q14671 828-1176 C1007R/Q1011N) above, with C108G, Q112F, R180C, N184Q counted along it
Chain of PUM1 PUF domain R3-WWS (Q14671 828-1176 C935W/R936W/Q939S): as the sequence (Q14671 828-1176 C1007R/Q1011N) above, with C108W, R109W, Q112S, R180C, N184Q counted along it
Chain of PUM1 PUF domain R4-SMT (Q14671 828-1176 N971S/H972M/Q975T): as the sequence (Q14671 828-1176 C1007R/Q1011N) above, with N144S, H145M, Q148T, R180C, N184Q counted along it
Chain of PUM1 PUF domain R5-ARR (Q14671 828-1176 C1007A/Q1011R): as the sequence (Q14671 828-1176 C1007R/Q1011N) above, with R180A, N184R counted along it
Chain of PUM1 PUF domain R8-PFK (Q14671 828-1176 N1122P/Y1123F/Q1126K): as the sequence (Q14671 828-1176 C1007R/Q1011N) above, with R180C, N184Q, N295P, Y296F, Q299K counted along it
Chain of PUM1 PUF domain R3-GPS (Q14671 828-1176 C935G/R936P/Q939S): as the sequence (Q14671 828-1176 C1007R/Q1011N) above, with C108G, R109P, Q112S, R180C, N184Q counted along it
Chain of PUM1 PUF domain R3-TCE (Q14671 828-1176 C935T/R936C/Q939E): as the sequence (Q14671 828-1176 C1007R/Q1011N) above, with C108T, R109C, Q112E, R180C, N184Q counted along it
Chain of PUM1 PUF domain R8-HHP (Q14671 828-1176 N1122H/Y1123H/Q1126P): as the sequence (Q14671 828-1176 C1007R/Q1011N) above, with R180C, N184Q, N295H, Y296H, Q299P counted along it
Chain of PUM1 PUF domain R3-RSD (Q14671 828-1176 C935R/R936S/Q939D): as the sequence (Q14671 828-1176 C1007R/Q1011N) above, with C108R, R109S, Q112D, R180C, N184Q counted along it
Chain of PUM1 PUF domain R5-GWY (Q14671 828-1176 C1007G/R1008W/Q1011Y): as the sequence (Q14671 828-1176 C1007R/Q1011N) above, with R180G, R181W, N184Y counted along it
Chain of PUM1 PUF domain R1-RKM (Q14671 828-1176 S863R/R864K/Q867M): as the sequence (Q14671 828-1176 C1007R/Q1011N) above, with S36R, R37K, Q40M, R180C, N184Q counted along it
Chain of PUM1 PUF domain R3-NPR (Q14671 828-1176 C935N/R936P/Q939R): as the sequence (Q14671 828-1176 C1007R/Q1011N) above, with C108N, R109P, Q112R, R180C, N184Q counted along it
Chain of PUM1 PUF domain R4-EHT (Q14671 828-1176 N971E/Q975T): as the sequence (Q14671 828-1176 C1007R/Q1011N) above, with N144E, Q148T, R180C, N184Q counted along it
Chain of PUM1 PUF domain R1-NYV (Q14671 828-1176 S863N/R864Y/Q867V): as the sequence (Q14671 828-1176 C1007R/Q1011N) above, with S36N, R37Y, Q40V, R180C, N184Q counted along it
Chain of PUM1 PUF domain R3-TWD (Q14671 828-1176 C935T/R936W/Q939D): as the sequence (Q14671 828-1176 C1007R/Q1011N) above, with C108T, R109W, Q112D, R180C, N184Q counted along it
Chain of PUM1 PUF domain R7-KGV (Q14671 828-1176 S1079K/N1080G/E1083V): as the sequence (Q14671 828-1176 C1007R/Q1011N) above, with R180C, N184Q, S252K, N253G, E256V counted along it

## GGCUAGAACUAGUGGAUCCCCCGGCGCCCGGCGGCUCGAGCCCGGGUAAGUGUAAAUUGUCUGCAUGCCGCCGGGCGCCAUGCCUGCAGGUCGACUCUAGAAAACAUG
PUM1 PUF domain R1-RKM
  binding signal: 3.28 log2 enrichment (interaction score)
PUM1 PUF domain R1-NYV
  binding signal: 3.91 log2 enrichment (interaction score)

## GGCUAGAACUAGUGGAUCCCCCGGCGCCCGGCGGCUCGAGCCCGGGUAAGUGUAAAUAGUCUGCAUGCCGCCGGGCGCCAUGCCUGCAGGUCGACUCUAGAAAACAUG
PUM1 PUF domain R5-RRN
  binding signal: 2.02 log2 enrichment (interaction score)
PUM1 PUF domain R3-GRF
  binding signal: 4.89 log2 enrichment (interaction score)
PUM1 PUF domain R5-ARR
  binding signal: 4.33 log2 enrichment (interaction score)
PUM1 PUF domain R3-GFG
  binding signal: 3.47 log2 enrichment (interaction score)
PUM1 PUF domain R3-GPS
  binding signal: 2.12 log2 enrichment (interaction score)
PUM1 PUF domain R4-SMT
  binding signal: 1.34 log2 enrichment (interaction score)
PUM1 PUF domain R8-PFK
  binding signal: 5.15 log2 enrichment (interaction score)
PUM1 PUF domain R3-WWS
  binding signal: 2.73 log2 enrichment (interaction score)
PUM1 PUF domain R8-WFR
  binding signal: 4.29 log2 enrichment (interaction score)

## GGCUAGAACUAGUGGAUCCCCCGGCGCCCGGCGGCUCGAGCCCGGGUAAGUUUAAAUAGUCUGCAUGCCGCCGGGCGCCAUGCCUGCAGGUCGACUCUAGAAAACAUG
PUM1 PUF domain R7-KGV
  binding signal: 3.27 log2 enrichment (interaction score)

## GGCUAGAACUAGUGGAUCCCCCGGCGCCCGGCGGCUCGAGCCCGGGUAAGUGUAAGUAGUCUGCAUGCCGCCGGGCGCCAUGCCUGCAGGUCGACUCUAGAAAACAUG
PUM1 PUF domain R3-TCE
  binding signal: 5.59 log2 enrichment (interaction score)
PUM1 PUF domain R3-GFG
  binding signal: 1.23 log2 enrichment (interaction score)
PUM1 PUF domain R3-TWD
  binding signal: 2.42 log2 enrichment (interaction score)
PUM1 PUF domain R3-WWS
  binding signal: 5.24 log2 enrichment (interaction score)

## GGCUAGAACUAGUGGAUCCCCCGGCGCCCGGCGGCUCGAGCCCGGGUAAGUGUGAAUAGUCUGCAUGCCGCCGGGCGCCAUGCCUGCAGGUCGACUCUAGAAAACAUG
PUM1 PUF domain R5-RRN
  binding signal: 1.8 log2 enrichment (interaction score)
PUM1 PUF domain R5-RFN
  binding signal: 3.16 log2 enrichment (interaction score)
PUM1 PUF domain R5-GWY
  binding signal: 2.71 log2 enrichment (interaction score)

## GGCUAGAACUAGUGGAUCCCCCGGCGCCCGGCGGCUCGAGCCCGGGUAAGUGUCAAUAGUCUGCAUGCCGCCGGGCGCCAUGCCUGCAGGUCGACUCUAGAAAACAUG
PUM1 PUF domain R5-RRN
  binding signal: 4.4 log2 enrichment (interaction score)
PUM1 PUF domain R5-ARR
  binding signal: 4.7 log2 enrichment (interaction score)

## GGCUAGAACUAGUGGAUCCCCCGGCGCCCGGCGGCUCGAGCCCGGGUAAGCGUAAAUAGUCUGCAUGCCGCCGGGCGCCAUGCCUGCAGGUCGACUCUAGAAAACAUG
PUM1 PUF domain R8-PFK
  binding signal: 4.13 log2 enrichment (interaction score)
PUM1 PUF domain R8-WFR
  binding signal: 4.73 log2 enrichment (interaction score)

## GGCUAGAACUAGUGGAUCCCCCGGCGCCCGGCGGCUCGAGCCCGGGUAAGUGUAUAUAGUCUGCAUGCCGCCGGGCGCCAUGCCUGCAGGUCGACUCUAGAAAACAUG
PUM1 PUF domain R4-SMT
  binding signal: 5.3 log2 enrichment (interaction score)
PUM1 PUF domain R4-EHT
  binding signal: 2.46 log2 enrichment (interaction score)

## GGCUAGAACUAGUGGAUCCCCCGGCGCCCGGCGGCUCGAGCCCGGGUAAGUGUAAUUAGUCUGCAUGCCGCCGGGCGCCAUGCCUGCAGGUCGACUCUAGAAAACAUG
PUM1 PUF domain R3-GRF
  binding signal: 0.84 log2 enrichment (interaction score)
PUM1 PUF domain R3-GPS
  binding signal: 1.97 log2 enrichment (interaction score)
PUM1 PUF domain R3-NPR
  binding signal: 2.25 log2 enrichment (interaction score)
PUM1 PUF domain R3-RSD
  binding signal: 3.6 log2 enrichment (interaction score)

## GGCUAGAACUAGUGGAUCCCCCGGCGCCCGGCGGCUCGAGCCCGGGUAAGGGUAAAUAGUCUGCAUGCCGCCGGGCGCCAUGCCUGCAGGUCGACUCUAGAAAACAUG
PUM1 PUF domain R8-HHP
  binding signal: 2.56 log2 enrichment (interaction score)

## GGCUAGAACUAGUGGAUCCCCCGGCGCCCGGCGGCUCGAGCCCGGGUAAGUGUUAAUAGUCUGCAUGCCGCCGGGCGCCAUGCCUGCAGGUCGACUCUAGAAAACAUG
PUM1 PUF domain R5-RRN
  binding signal: 3.66 log2 enrichment (interaction score)
PUM1 PUF domain R5-RFN
  binding signal: 3.08 log2 enrichment (interaction score)
